The values that follow come from PubChem BioAssay AID2108 (National Center for Advancing Translational Sciences (NCATS), 2009).

This experiment has as its target Alpha-galactosidase A (Homo sapiens) (UniProt P06280). Put plainly: Confirmation of Inhibitors of Human alpha-Galactosidase Using Spleen Homogenate. Put shortly:
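AC50 values come from Hill-equation fits of normalised 4-methylumbelliferone fluorescence (365/440 nm, read after NaOH/glycine stop). Enzyme source: spleen homogenate; substrate 1 mM final; pH 5.0 citrate buffer; 40 min at 37C; compound titration 0.5 nM–58 uM.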

Inconclusive results are not listed. The source made the active and inactive calls. The call rests on the fitted dose curve; in most records, active means well fitted curve in the direction sought with a large enough effect; inconclusive means small, poorly fitted or top-dose-only effect, or effect the other way, or another doubt; inactive means no such curve, though single readings can be large or run the other way.

Sequence of Alpha-galactosidase A (Homo sapiens) (P06280 32-429 limits assumed): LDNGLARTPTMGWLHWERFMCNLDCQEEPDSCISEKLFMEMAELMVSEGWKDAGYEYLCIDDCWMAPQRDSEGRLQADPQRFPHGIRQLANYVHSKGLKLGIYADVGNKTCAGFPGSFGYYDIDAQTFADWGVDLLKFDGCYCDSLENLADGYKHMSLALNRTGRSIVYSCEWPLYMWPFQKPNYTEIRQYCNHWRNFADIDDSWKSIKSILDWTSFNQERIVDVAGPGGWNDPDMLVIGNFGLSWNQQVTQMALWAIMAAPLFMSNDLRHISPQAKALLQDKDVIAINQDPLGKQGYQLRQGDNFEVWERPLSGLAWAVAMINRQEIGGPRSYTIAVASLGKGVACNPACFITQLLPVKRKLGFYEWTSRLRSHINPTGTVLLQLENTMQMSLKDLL

In the case of `O=C(CSc1ncc(C(F)(F)F)cc1Cl)N1CCN(S(=O)(=O)c2ccccc2)CC1`, the outcome was inactive.

For `Brc1ccc(C=Nc2ccc(Nc3ccccc3)cc2)s1`, the compound was classed as inactive. The same measure for `O=c1oc2ccc(Cl)cc2cc1-c1nc2c(s1)CCc1ccccc1-2`: “inactive”. The same measure for `CC(C)NCC(O)COc1cccc2[nH]ccc12` (stereo not drawn): “inactive”. Take `Cc1cccc(NC(=O)c2nc[nH]c2C(=O)N[C@@H](CCCCNC(=O)OC(C)(C)C)C(=O)OC(C)(C)C)c1`: the outcome was inactive. For `CC(C)C[C@H](NC(=O)c1nc[nH]c1C(=O)N[C@@H](CC(C)C)C(=O)OC(C)(C)C)C(=O)OCc1ccccc1` the value was “inactive”; for `Cc1ccc(S(=O)(=O)N2CCOCC2)cc1`, “inactive”. In the case of `Cc1nc(-n2nnc(CO)c2CO)nc2c1CCC2`, the call was inactive. For `COc1ccc(NS(=O)(=O)c2ccc(O)c(NC(=O)c3cc4c(C)nn(-c5ccc(F)cc5)c4s3)c2)cc1` the value was “inactive”; for `N#Cc1ccccc1S(=O)(=O)N1CCOCC1`, “inactive”. The same measure for `S=C(NCCc1ccccc1)N1CCn2cccc2C1c1ccncc1` (stereo not drawn): “inactive”. The same measure for `Nc1ccccc1N=Cc1ccc(-c2cccc(Cl)c2)o1`: “inactive”; for `Cc1ccc(N=Nc2c(N)nn(-c3ccccc3)c2N)cc1`: “inactive”. On to `O=C(c1cc2c(ccc3ccccc32)oc1=O)N1CCN(CCO)CC1`, for which the call was inactive. As to `Cc1ccc(S(=O)(=O)N2CCOCC2)cc1C`, the compound was called inactive. For `CC/C(=N\NC(=O)c1c(C)nc2ccccn12)c1ccc(Cl)cc1` the value was “inactive”. For `CCC1c2ccc(C)n2CCN1C(=O)Nc1ccccc1C(=O)OC` (stereo not drawn) the value was “inactive”.

As for `COCCNS(=O)(=O)c1ccc2c(c1)n(C)c(=O)n2C`, the compound was classed as inactive.
